From PubChem BioAssay AID1508625 (Wald Lab, School of Medicine, Case Western Reserve …, 2021)

Experiment: small molecules boosting NK-mediated OVCAR3 lysis – imaging, primary NK cells, calcein-AM imaging, primary screen (AID 1508625);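 also: compound given to NK cells 16 h before adding targets at 1.5 to 1 ratio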;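 as to z-score: more negative robust z means stronger NK killing of tumor cells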
Conditions: OVCAR3 lysis by primary NK cells, at 5 µM; z-score: measured here: robust Z-score, single-point normalisation

Structure (SMILES) | corrected activity, negative = more killing [%] | z-score
CCN(CC)CCCn1c(=S)[nH]c2cc(C(=O)OC)ccc2c1=O | -3.76 | -0.997
Cc1c(Cl)cccc1NC(=O)c1sc2ncn(CC(=O)N3CCOCC3)c(=O)c2c1C | 0.676 | 0.246
Cc1ccc(NC(=O)CSc2ccc(Nc3ccc(C)cc3)nn2)cc1 | -2.33 | -0.695
Cc1ccc(OCCN2CCNCC2)c(Br)c1 | -2.45 | -1.36
CCN(C(=O)c1c(-c2ccccc2)noc1C)C1CCCCC1 | -2.37 | -0.905
CN1C(=O)c2ccccc2C(C(=O)Nc2ccc3c(c2)OCCO3)C1c1cccs1 (stereo unspecified) | -7.21 | -1.79
Cc1ccccc1C(=O)N1N=C(c2ccc(F)cc2)CC1(O)C(F)(F)F (stereo unspecified) | -4.55 | -2.44
CCN1CCN(C(=O)c2oc3ccc(S(=O)(=O)N4CCCCCC4)cc3c2C)CC1 | -6.41 | -1.6
O=C(O)C1C2C=CC(O2)C1C(=O)Nc1ccccc1C(F)(F)F (stereo unspecified) | -3.8 | -1.56
COc1cc(C=NS(=O)(=O)c2cccs2)cc(Br)c1O | -1.94 | -0.74
CC1CCN(CCCCCOc2ccccc2Br)CC1 | -0.201 | -0.0828
COC(=O)c1ccc(Sc2ccc(C)cc2)c([N+](=O)[O-])c1 | -2.5 | -0.675
COCCNC(=O)c1ccc2snnc2c1 | -3.88 | -1.16
CC(=O)c1cccc(NC(=O)CSc2ccc(Cl)cc2)c1 | -1.79 | -0.668
COC(=O)c1ccc(CN2CCN3CCCC3C2C2CCCCC2)cc1 (stereo unspecified) | -2.78 | -1.21
COc1ccc(S(=O)(=O)NCCc2ccccc2)c2ccccc12 | -3.37 | -1.46
CCCCNCC(=O)Nc1ccc(Br)cc1 | -5.05 | -1.88

Structure (SMILES) | corrected activity, negative = more killing [%] | z-score
c1cc2c(cc1Nc1nc(-c3ccc(C4CCCCC4)cc3)cs1)OCO2 | 0.134 | 0.0696
COc1c(Cl)cc(Cl)cc1C(=O)n1nc(C)cc1C | -2.7 | -1.06
COC(=O)c1cc(NC(=O)c2cc3nc(-c4ccc(Cl)cc4)cc(C(F)(F)F)n3n2)cc(C(=O)OC)c1 | -8 | -2.54
O=C(Nc1ccccc1[N+](=O)[O-])C12CC3CC(CC(C3)C1)C2 | -1.55 | -0.55
CC(=O)C1C(=O)CC(c2ccccc2)CC1=O (stereo unspecified) | -5.17 | -2.04
CC(=O)c1cccc(NC(=O)c2ccc(NS(=O)(=O)c3ccccc3)cc2)c1 | -4.58 | -1.71
CCOc1ccc(C2C(N3C(=O)c4cccc([N+](=O)[O-])c4C3=O)C(=O)N2c2cc(Cl)ccc2C)cc1 (stereo unspecified) | -3.8 | -1.18
Cc1nc2ccc3nc(NC(=O)c4cc([N+](=O)[O-])ccc4Cl)sc3c2s1 | -2.51 | -0.528
O=[N+]([O-])c1ccc(OCc2ccc(Br)cc2)cc1 | -1.79 | -0.994
OC(CN1CCN(C2c3ccccc3-c3ccccc32)CC1)Cn1c2ccccc2c2ccccc21 (stereo unspecified) | -8.62 | -1.82
CC(=O)CSc1nc(-c2cccs2)cc(C(F)(F)F)c1C#N | -1.56 | -0.485
O=C1CSc2ccc(S(=O)(=O)N3CCOCC3)cc2N1 | -4.98 | -1.34
O=C1C(=O)N(CO)C(c2ccccc2)C1=C(O)c1ccccc1 (stereo unspecified) | -3.26 | -1.23
CCOc1ccc(C2C(=C(O)c3ccc(Cl)cc3)C(=O)C(=O)N2c2nc3ccccc3s2)cc1 (stereo unspecified) | -4.47 | -1.71
Cc1cc(OCCN2CCCCCC2)ccc1[N+](=O)[O-] | -3.28 | -1.82
CCC1CCCCN1C(=O)c1cc2c(=O)n3ccccc3nc2s1 (stereo unspecified) | -5.2 | -1.47
